Results reported in publication PMC5540273 (PLoS ONE, 2017).

What was measured:
Conditions in all cases: concentration: 1 μM, replicates: in singlicate; n = 1
[1] = system: T1, DCAMKL2
T1 construct: gene DCLK2

[2] = system: T2, DCAMKL3
T2 construct: gene DCLK3

[3] = system: DDR1
[4] = system: DDR2
[5] = system: T3, DLK
T3 construct: gene MAP3K12

[6] = system: T4, DMPK2
T4 construct: gene CDC42BPG

[7] = system: DMPK
[8] = system: T5, DRAK1
T5 construct: gene STK17A

[9] = system: T6, DRAK2
T6 construct: gene STK17B

[10] = system: DYRK1A
[11] = system: DYRK1B
[12] = system: DYRK2
[13] = system: EGFR
[14] = system: EIF2AK1
[15] = system: EPHA1
[16] = system: EPHA2
[17] = system: EPHA3
[18] = system: EPHA4
[19] = system: EPHA5
[20] = system: EPHA6
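Note: KINOMEscan kinase panel screen.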

CC(C)NCC(Cc1ccccc1)NC(=O)c1cc(Br)c(-c2ccnc3[nH]ccc23)s1.Cl.Cl (stereo not shown) [GSK1383281]
%Inh [1]: 0%
%Inh [2]: 54%
%Inh [3]: 0%
%Inh [4]: 13%
%Inh [5]: 24%
%Inh [6]: 50%
%Inh [7]: 32%
%Inh [8]: 0%
%Inh [9]: 4%
%Inh [10]: 17%
%Inh [11]: 29%
%Inh [12]: 33%
%Inh [13]: 26%
%Inh [14]: 0%
%Inh [15]: 6%
%Inh [16]: 0%
%Inh [17]: 8%
%Inh [18]: 0%
%Inh [19]: 0%
%Inh [20]: 0%

Cl.O=C(Nc1ccc(Oc2ccc3[nH]c(NC(=O)c4ccco4)nc3c2)cc1)Nc1cc(C(F)(F)F)ccc1F [GW683134]
%Inh [1]: 7%
%Inh [2]: 0%
%Inh [3]: 100%
%Inh [4]: 95.7%
%Inh [5]: 22%
%Inh [6]: 0%
%Inh [7]: 0%
%Inh [8]: 0%
%Inh [9]: 0%
%Inh [10]: 13%
%Inh [11]: 6%
%Inh [12]: 0%
%Inh [13]: 44%
%Inh [14]: 4%
%Inh [15]: 91.8%
%Inh [16]: 95.2%
%Inh [17]: 20%
%Inh [18]: 93.6%
%Inh [19]: 48%
%Inh [20]: 96.4%

CN(c1ccc(F)c(NC(=O)c2cccc(OC(C)(C)C#N)c2Cl)c1)c1ccc2nc(NC(=O)C3CC3)sc2n1
%Inh [1]: 0%
%Inh [2]: 0%
%Inh [3]: 100%
%Inh [4]: 97%
%Inh [5]: 2%
%Inh [6]: 14%
%Inh [7]: 0%
%Inh [8]: 0%
%Inh [9]: 0%
%Inh [10]: 0%
%Inh [11]: 46%
%Inh [12]: 0%
%Inh [13]: 64%
%Inh [14]: 7%
%Inh [15]: 58%
%Inh [16]: 67%
%Inh [17]: 31%
%Inh [18]: 20%
%Inh [19]: 0%
%Inh [20]: 27%

Nc1ncc(-c2cn[nH]c2)c2scc(-c3ccc4c(c3)CCN4C(=O)Cc3ccccc3)c12 [GSK2593067]
%Inh [1]: 5%
%Inh [2]: 0%
%Inh [3]: 98.4%
%Inh [4]: 22%
%Inh [5]: 18%
%Inh [6]: 90.3%
%Inh [7]: 0%
%Inh [8]: 0%
%Inh [9]: 0%
%Inh [10]: 20%
%Inh [11]: 0%
%Inh [12]: 7%
%Inh [13]: 25%
%Inh [14]: 48%
%Inh [15]: 26%
%Inh [16]: 0%
%Inh [17]: 0%
%Inh [18]: 0%
%Inh [19]: 0%
%Inh [20]: 12%

Cc1cc(-c2ccnc(Nc3cccc(C#N)c3)n2)cc(C)c1O [GSK1440913]
%Inh [1]: 10%
%Inh [2]: 61%
%Inh [3]: 0%
%Inh [4]: 23%
%Inh [5]: 46%
%Inh [6]: 22%
%Inh [7]: 0%
%Inh [8]: 96.8%
%Inh [9]: 45%
%Inh [10]: 46%
%Inh [11]: 51%
%Inh [12]: 61%
%Inh [13]: 38%
%Inh [14]: 0%
%Inh [15]: 27%
%Inh [16]: 24%
%Inh [17]: 4%
%Inh [18]: 13%
%Inh [19]: 0%
%Inh [20]: 13%

Cc1ccc(C)c(NC(=O)Nc2ccc(C)c(-c3ccc(C(=O)Nc4ccncc4)cc3)c2)c1 [GSK1398473]
%Inh [1]: 0%
%Inh [2]: 13%
%Inh [3]: 99.8%
%Inh [4]: 72%
%Inh [5]: 0%
%Inh [6]: 1%
%Inh [7]: 4%
%Inh [8]: 0%
%Inh [9]: 0%
%Inh [10]: 36%
%Inh [11]: 25%
%Inh [12]: 10%
%Inh [13]: 35%
%Inh [14]: 0%
%Inh [15]: 0%
%Inh [16]: 19%
%Inh [17]: 0%
%Inh [18]: 29%
%Inh [19]: 15%
%Inh [20]: 16%

CN(C)CCOc1ccc(-c2cc(-c3ccc(Cl)c(O)c3)c(-c3ccncc3)[nH]2)cc1.Cl.Cl [SB-684387]
%Inh [1]: 0%
%Inh [2]: 10%
%Inh [3]: 56%
%Inh [4]: 38%
%Inh [5]: 14%
%Inh [6]: 41%
%Inh [7]: 29%
%Inh [8]: 20%
%Inh [9]: 0%
%Inh [10]: 0%
%Inh [11]: 30%
%Inh [12]: 18%
%Inh [13]: 38%
%Inh [14]: 31%
%Inh [15]: 51%
%Inh [16]: 16%
%Inh [17]: 19%
%Inh [18]: 10%
%Inh [19]: 0%
%Inh [20]: 32%

CSc1ccc(NC2=C(c3ccc(Cl)cc3)C(=O)NC2=O)cc1 [SB-317658]
%Inh [1]: 2%
%Inh [2]: 12%
%Inh [3]: 0%
%Inh [4]: 5%
%Inh [5]: 0%
%Inh [6]: 10%
%Inh [7]: 8%
%Inh [8]: 12%
%Inh [9]: 0%
%Inh [10]: 1%
%Inh [11]: 17%
%Inh [12]: 22%
%Inh [13]: 6%
%Inh [14]: 0%
%Inh [15]: 32%
%Inh [16]: 0%
%Inh [17]: 0%
%Inh [18]: 28%
%Inh [19]: 31%
%Inh [20]: 26%

Cc1cccc(Nc2nc(N[C@H]3CCCC[C@H]3N)ncc2C(N)=O)c1.Cl [GSK986310]
%Inh [1]: 3%
%Inh [2]: 35%
%Inh [3]: 6%
%Inh [4]: 0%
%Inh [5]: 19%
%Inh [6]: 21%
%Inh [7]: 59%
%Inh [8]: 4%
%Inh [9]: 18%
%Inh [10]: 26%
%Inh [11]: 37%
%Inh [12]: 24%
%Inh [13]: 38%
%Inh [14]: 22%
%Inh [15]: 26%
%Inh [16]: 11%
%Inh [17]: 58%
%Inh [18]: 6%
%Inh [19]: 2%
%Inh [20]: 6%

COc1ccc(C2=C(Nc3cccc(O)c3)C(=O)NC2=O)cc1 [SB-390766]
%Inh [1]: 0%
%Inh [2]: 1%
%Inh [3]: 1%
%Inh [4]: 17%
%Inh [5]: 19%
%Inh [6]: 0%
%Inh [7]: 0%
%Inh [8]: 3%
%Inh [9]: 0%
%Inh [10]: 70%
%Inh [11]: 100%
%Inh [12]: 30%
%Inh [13]: 32%
%Inh [14]: 5%
%Inh [15]: 11%
%Inh [16]: 0%
%Inh [17]: 0%
%Inh [18]: 0%
%Inh [19]: 0%
%Inh [20]: 0%

CCNC(=O)/C=C/c1n[nH]c2cc(Sc3ccccc3C(=O)NC)ccc12
%Inh [1]: 11%
%Inh [2]: 30%
%Inh [3]: 0%
%Inh [4]: 0%
%Inh [5]: 9%
%Inh [6]: 3%
%Inh [7]: 3%
%Inh [8]: 49%
%Inh [9]: 0%
%Inh [10]: 21%
%Inh [11]: 0%
%Inh [12]: 7%
%Inh [13]: 23%
%Inh [14]: 29%
%Inh [15]: 9%
%Inh [16]: 7%
%Inh [17]: 0%
%Inh [18]: 5%
%Inh [19]: 42%
%Inh [20]: 16%

Cc1cccc(Nc2nc(NCCN)ncc2C(N)=O)c1 [GSK1292139]
%Inh [1]: 0%
%Inh [2]: 0%
%Inh [3]: 0%
%Inh [4]: 20%
%Inh [5]: 62%
%Inh [6]: 60%
%Inh [7]: 14%
%Inh [8]: 58%
%Inh [9]: 68%
%Inh [10]: 2%
%Inh [11]: 27%
%Inh [12]: 33%
%Inh [13]: 15%
%Inh [14]: 0%
%Inh [15]: 14%
%Inh [16]: 0%
%Inh [17]: 64%
%Inh [18]: 0%
%Inh [19]: 0%
%Inh [20]: 0%

CS(=O)(=O)c1cccc(CNc2nc(Nc3ccc4c(c3)CCC(=O)N4)ncc2C(F)(F)F)c1
%Inh [1]: 0%
%Inh [2]: 99.4%
%Inh [3]: 0%
%Inh [4]: 2%
%Inh [5]: 13%
%Inh [6]: 0%
%Inh [7]: 0%
%Inh [8]: 95.6%
%Inh [9]: 98.3%
%Inh [10]: 85%
%Inh [11]: 61%
%Inh [12]: 0%
%Inh [13]: 0%
%Inh [14]: 0%
%Inh [15]: 1%
%Inh [16]: 0%
%Inh [17]: 0%
%Inh [18]: 0%
%Inh [19]: 0%
%Inh [20]: 0%

COc1cccc(-c2nc(-c3ccccc3)[nH]c2-c2ccncc2)c1 [SB-610250]
%Inh [1]: 22%
%Inh [2]: 14%
%Inh [3]: 78%
%Inh [4]: 49%
%Inh [5]: 16%
%Inh [6]: 68%
%Inh [7]: 0%
%Inh [8]: 0%
%Inh [9]: 0%
%Inh [10]: 22%
%Inh [11]: 20%
%Inh [12]: 2%
%Inh [13]: 12%
%Inh [14]: 5%
%Inh [15]: 18%
%Inh [16]: 0%
%Inh [17]: 0%
%Inh [18]: 17%
%Inh [19]: 0%
%Inh [20]: 9%

Cc1ccc(NC(=O)c2ccnc(N3CCCCC3)c2)cc1-c1ccc(C(=O)NCC2CC2)cc1 [GW775610]
%Inh [1]: 0%
%Inh [2]: 4%
%Inh [3]: 99%
%Inh [4]: 93.6%
%Inh [5]: 5%
%Inh [6]: 0%
%Inh [7]: 0%
%Inh [8]: 0%
%Inh [9]: 0%
%Inh [10]: 40%
%Inh [11]: 29%
%Inh [12]: 2%
%Inh [13]: 26%
%Inh [14]: 0%
%Inh [15]: 0%
%Inh [16]: 5%
%Inh [17]: 6%
%Inh [18]: 0%
%Inh [19]: 31%
%Inh [20]: 0%

CCn1c(-c2nonc2N)nc2c(-c3ccccc3)ncc(OCCCN)c21.O=C(O)C(F)(F)F.O=C(O)C(F)(F)F [GSK260205]
%Inh [1]: 9%
%Inh [2]: 70%
%Inh [3]: 26%
%Inh [4]: 31%
%Inh [5]: 0%
%Inh [6]: 100%
%Inh [7]: 0%
%Inh [8]: 5%
%Inh [9]: 2%
%Inh [10]: 23%
%Inh [11]: 0%
%Inh [12]: 14%
%Inh [13]: 56%
%Inh [14]: 90.8%
%Inh [15]: 24%
%Inh [16]: 0%
%Inh [17]: 12%
%Inh [18]: 0%
%Inh [19]: 0%
%Inh [20]: 0%

Nc1ncnc2scc(-c3ccc(NC(=O)Cc4cc(F)ccc4F)cc3)c12.O=C(O)C(F)(F)F [SB-731254-M]
%Inh [1]: 11%
%Inh [2]: 16%
%Inh [3]: 58%
%Inh [4]: 24%
%Inh [5]: 0%
%Inh [6]: 23%
%Inh [7]: 6%
%Inh [8]: 3%
%Inh [9]: 10%
%Inh [10]: 12%
%Inh [11]: 0%
%Inh [12]: 0%
%Inh [13]: 80%
%Inh [14]: 95.2%
%Inh [15]: 13%
%Inh [16]: 100%
%Inh [17]: 21%
%Inh [18]: 24%
%Inh [19]: 0%
%Inh [20]: 0%
